The campaign covered roughly 310,000 compounds. About 2,200 (0.71%) showed an effect of 50% or more. Effects have a minus sign here. Many of the other results were omitted from the sample, so strong results are more common in it than they were.

The record followed here is publication PMC4336329 (PLoS ONE, 2015).

Chain of human ether-à-go-go-related gene (hERG) potassium channel (Q12809 whole entry, looked up): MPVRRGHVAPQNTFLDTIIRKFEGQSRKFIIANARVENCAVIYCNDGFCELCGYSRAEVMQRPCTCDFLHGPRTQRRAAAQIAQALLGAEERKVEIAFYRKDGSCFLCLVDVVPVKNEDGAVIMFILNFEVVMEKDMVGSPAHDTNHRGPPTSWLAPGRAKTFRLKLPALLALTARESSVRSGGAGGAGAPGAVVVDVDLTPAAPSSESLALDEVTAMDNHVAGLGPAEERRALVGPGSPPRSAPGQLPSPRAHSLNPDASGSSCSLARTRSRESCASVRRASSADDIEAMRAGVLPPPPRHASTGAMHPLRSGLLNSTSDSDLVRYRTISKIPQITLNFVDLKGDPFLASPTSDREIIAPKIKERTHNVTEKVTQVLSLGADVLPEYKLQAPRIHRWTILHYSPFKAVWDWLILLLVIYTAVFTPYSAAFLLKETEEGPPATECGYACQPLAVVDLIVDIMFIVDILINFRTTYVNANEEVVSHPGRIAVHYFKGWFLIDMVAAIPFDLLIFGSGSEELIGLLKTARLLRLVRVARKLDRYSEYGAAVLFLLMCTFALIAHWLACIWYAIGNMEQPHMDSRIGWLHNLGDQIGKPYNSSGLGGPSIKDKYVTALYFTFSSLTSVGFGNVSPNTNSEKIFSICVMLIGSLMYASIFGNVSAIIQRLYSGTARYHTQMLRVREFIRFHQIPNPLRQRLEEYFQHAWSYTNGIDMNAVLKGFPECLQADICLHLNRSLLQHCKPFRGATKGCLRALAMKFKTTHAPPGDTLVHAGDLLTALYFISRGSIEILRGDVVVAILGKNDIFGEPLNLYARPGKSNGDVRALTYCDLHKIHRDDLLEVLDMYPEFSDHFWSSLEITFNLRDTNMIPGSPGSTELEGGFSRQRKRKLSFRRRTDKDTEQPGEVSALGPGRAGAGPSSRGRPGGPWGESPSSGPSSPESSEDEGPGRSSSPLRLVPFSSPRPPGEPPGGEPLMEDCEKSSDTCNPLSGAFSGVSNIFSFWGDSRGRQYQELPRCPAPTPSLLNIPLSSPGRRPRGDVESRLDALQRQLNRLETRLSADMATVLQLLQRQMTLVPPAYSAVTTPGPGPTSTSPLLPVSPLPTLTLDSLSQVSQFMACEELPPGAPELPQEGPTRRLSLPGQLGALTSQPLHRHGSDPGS

This assay has as its target human ether-à-go-go-related gene (hERG) potassium channel (human, UniProt Q12809). The experiment in a line: primary screen, population patch clamp on CHO cells stably expressing hERG; higher = less effect of the substance.
For the compound `O=C(Nc1cnccn1)c1ccncc1`, the “hERG current change (%, negative = inhibition) at 1uM” value was -8.03%. The figure for `Cc1ccc(S(=O)(=O)N(CC(O)CN2CCOCC2)c2cc(Cl)ccc2Cl)cc1.Cl` (stereo not drawn) is -2.22%; for `OCC1(CCc2ccccc2)CCCN(CCCC(F)(F)F)C1` (stereo not drawn) it is -13.2%; for `COCCn1c(=N)c(S(=O)(=O)c2ccc(Br)cc2)cc2c(=O)n3ccccc3nc21` it is 9.15%. Turning to `CCOc1ccc(N(CC(=O)OC)S(=O)(=O)c2ccc(OC)c(OC)c2)cc1`, the “hERG current change (%, negative = inhibition) at 1uM” value is given as -0.463%. For `COc1cccc2c1OCC/C2=N\NC(=O)COc1ccccc1C`, the “hERG current change (%, negative = inhibition) at 1uM” value is -13.9%. The same measure for `CCOC(=O)C1(CCc2ccccc2)CCN(Cc2ccc3c(c2)OCCO3)CC1`: -91.4%. For `COC(=O)c1ccc2c(c1)C(C)(C)C(/C=C/c1ccccc1O)=[N+]2C.[I-]`, the “hERG current change (%, negative = inhibition) at 1uM” value was -7.78%. The figure for `Cc1ccc(CNC(=O)COC(=O)c2ccc(S(=O)(=O)N(C)C)cc2)cc1` is 17.8%; for `c1ccc(CCCCN2C(Nc3ccccc3)=NC[C@@H]2Cc2ccccc2)cc1` it is -39.7%.

As to `Cl.OCCNc1nc(N2CCN(Cc3ccccc3)CC2)nc2ccccc12`, the “hERG current change (%, negative = inhibition) at 1uM” value was -28.6%. Take `COc1cc(S(=O)(=O)Nc2ncn[nH]2)ccc1Cl`: the “hERG current change (%, negative = inhibition) at 1uM” value was found to be 13.5%. The figure for `Cc1ccc2c(c1)NC(=O)C(CC(=O)NCCCN1CCCCC1)O2` (stereo not drawn) is 6.37%; for `COc1ccc(N2CCc3c(C)nc4c(OC)cc(OC)cc4c32)cc1` it is -52.7%. The same measure for `COc1ccc(C(=O)NC2CC2)cc1OC1CCN(Cc2ccc(Cl)cc2)CC1`: -86.8%; for `C[C@H](NC(=O)N1CCn2c1nc1ccccc12)C(=O)NCCc1ccccc1`: 17.4%. Consider `O=C(c1cc([N+](=O)[O-])ccc1N1CCOCC1)N1CCOCC1`, for which the “hERG current change (%, negative = inhibition) at 1uM” value was determined as 12.4%.

For the compound `COc1cc2c(cc1OC)C(c1ccc([N+](=O)[O-])cc1)N(C(C)=O)CC2` (stereo not drawn), the “hERG current change (%, negative = inhibition) at 1uM” value is reported as 5.11%. The figure for `CCCCCCn1c(SCCN2CCOCC2)nc2c1c(=O)[nH]c(=O)n2C` is -64.1%; for `Cc1cc(OCCN2CCOCC2)ccc1[N+](=O)[O-].O=C(O)C(=O)O` it is 10.6%.

As to `N=c1c(C(=O)NCC2CCCO2)cc2c(=O)n3ccccc3nc2n1C1CCCCC1` (stereo not drawn), the “hERG current change (%, negative = inhibition) at 1uM” value is -79.2%. Consider `Cc1ccc2nc(N(CCCN(C)C)C(=O)c3ccco3)sc2c1.Cl`, for which the “hERG current change (%, negative = inhibition) at 1uM” value is given as -9.63%. Take `COc1ccc(CC(=O)N2CCC(n3nccc3NC(=O)C3CC3)CC2)cc1`: the “hERG current change (%, negative = inhibition) at 1uM” value was 13.3%. The figure for `c1ccc(-c2oc3ncnc(NCCN4CCOCC4)c3c2-c2ccccc2)cc1` is 9.8%; for `CCn1c(SCC(=O)c2cc(C)n(-c3ccc(C(=O)OC)cc3)c2C)nnc1-c1cccnc1` it is 1.88%; for `O=C(COc1ccc(F)cc1)Nc1c(C(=O)N2CCC(N3CCCCC3)CC2)oc2ccccc12` it is -33.8%. For the compound `CCC(C)N(C(=O)COC(=O)c1nc2nc(C)cc(C)n2n1)C1CCS(=O)(=O)C1` (stereo not drawn), the “hERG current change (%, negative = inhibition) at 1uM” value was 21.2%.

Regarding `C/C=C/c1ccc(OCCNCc2ccccc2)c(OC)c1.O=C(O)C(=O)O`, the “hERG current change (%, negative = inhibition) at 1uM” value was found to be 4.38%. The figure for `O=C(c1cc(-c2ccc(Cl)cc2)n(-c2ccc(Cl)c(Cl)c2)n1)N1CCOCC1` is 5.69%; for `CCOC(=O)CNC(=O)Cn1cnc2c(nnn2-c2cccc(Cl)c2)c1=O` it is -0.825%.

`CCOc1cccc(C(=O)Nc2ccc3[nH]ncc3c2)c1`: the “hERG current change (%, negative = inhibition) at 1uM” value is recorded as 21.7%. With `CN1CCN(c2ccccc2NC(=O)c2cc(Br)ccc2Cl)CC1`, the “hERG current change (%, negative = inhibition) at 1uM” value is -53.1%. The figure for `COc1ccc(/C=N/NC(=O)c2ccccc2F)cc1CN1CCN(c2ccc(F)cc2)CC1` is -64.4%; for `COc1ccc([N+](=O)[O-])cc1N(CC(=O)Nc1ccccc1C(=O)N1CCOCC1)S(C)(=O)=O` it is 4.57%. With `O=C(NCC(c1cccs1)N1CCOCC1)c1cc(S(=O)(=O)N2CCOCC2)c(Cl)cc1Cl` (stereo not drawn), the “hERG current change (%, negative = inhibition) at 1uM” value was found to be 6.08%. The figure for `CCN(CC)Cc1c(O)ccc2occ(C(=O)c3ccccc3)c12` is -57.3%.

With `COc1cccc(-c2ocnc2C(=O)Nc2ccc(N3CCOCC3)cc2N2CCOCC2)c1`, the “hERG current change (%, negative = inhibition) at 1uM” value is reported as 15.6%. Turning to `COC(=O)c1ccc(CN2CCC(CO)(Cc3cccc(OC)c3)CC2)cc1`, the “hERG current change (%, negative = inhibition) at 1uM” value is recorded as -45.3%.

Consider `Cc1ccc(NC(=O)Nc2cccn(Cc3c(F)cccc3Cl)c2=O)cc1`, for which the “hERG current change (%, negative = inhibition) at 1uM” value is 13.2%. For the compound `CCOc1ccccc1N1CCN(C(=O)CCCN2C(=O)c3cccc4cccc(c34)C2=O)CC1`, the “hERG current change (%, negative = inhibition) at 1uM” value turned out to be 2.15%.

On to `CN1CCN(Cc2c(O)ccc3occ(C(=O)c4ccccc4)c23)CC1`, for which the “hERG current change (%, negative = inhibition) at 1uM” value is on record as -14.3%. On to `OCCNC(=S)NCCc1ccccc1`, for which the “hERG current change (%, negative = inhibition) at 1uM” value is given as 9.19%. On to `COc1ccc(N2CCN(CCCNC(=O)c3ccc(CS(=O)(=O)c4ccc(Cl)cc4)o3)CC2)cc1`, for which the “hERG current change (%, negative = inhibition) at 1uM” value is listed as -71.2%. The same measure for `COc1cccc(C(=O)NC2CCCN(C3Cc4ccccc4C3)C2)c1OC` (stereo not drawn): 0.941%; for `CCC(=O)N1c2ccc(S(=O)(=O)N3CCN(C)CC3)cc2CC1C` (stereo not drawn): 4.4%. On to `CCN(CC)CCOC(=O)c1ccc(N/C=C(/C#N)c2nc(-c3cccc(OC)c3)cs2)cc1`, for which the “hERG current change (%, negative = inhibition) at 1uM” value was determined as 13.7%. The same measure for `O=C(c1sc2ccccc2c1Cl)N1CCN(c2ncccn2)CC1`: 6.43%; for `COc1cccc(CN2CCCC(C(=O)Nc3ccc(-c4cscn4)cc3)C2)c1` (stereo not drawn): -10.8%; for `CCOc1ccccc1CN1CCN(Cc2ccc3cc(F)ccc3n2)CC1CCO` (stereo not drawn): -44.1%. For `O=C(Nc1c(C(=O)N2CCN(c3ccccn3)CC2)oc2ccccc12)c1ccc([N+](=O)[O-])cc1`, the “hERG current change (%, negative = inhibition) at 1uM” value is -4.07%.

For the compound `Cl.N=c1n(CCN2CCCCC2)c2ccccc2n1CC(O)c1ccco1` (stereo not drawn), the “hERG current change (%, negative = inhibition) at 1uM” value stood at -4.15%. `Cc1cc2ccccc2c(=O)n1CC(=O)NCc1ccco1`: the “hERG current change (%, negative = inhibition) at 1uM” value stood at 18.5%.

For the compound `O=C(Nc1ccc(F)cc1)C(c1ccccc1)N1CCN(CC(=O)N2CCOCC2)CC1` (stereo not drawn), the “hERG current change (%, negative = inhibition) at 1uM” value worked out at -14.5%. The figure for `COCCCNC(=S)N1CCN(c2ccccc2)CC1` is 18.3%.
